Results filed as inconclusive are left out. Active and inactive are the calls of the source. Unless noted, the call rests on the fitted dose curve; in most records, active means well fitted curve in the direction sought with a large enough effect in the repeat runs; inconclusive means weak or mixed curves; inactive means no such curve, though single readings can be large; an effect the other way counts as inactive or inconclusive.
Tests used:
[1] = target: Aryl hydrocarbon receptor (Homo sapiens) (UniProt P35869); experiment: qHTS assay to identify small molecule that activate the aryl hydrocarbon receptor (AhR) signaling pathway (AID 743085);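 further: HG2L7.5c1 human HepG2 liver cells with stably integrated DRE-driven firefly reporter; series mostly up to about 70 µM; nearly all actives have a fitted effect of over 15% in size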
In short: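 AhR agonist activity is inferred from enhanced light output of a DRE-controlled firefly luciferase reporter in HepG2 cells, measured with ONE-Glo following 24 h treatment at 37C.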

[2] = qHTS assay to identify small molecule that activate the aryl hydrocarbon receptor (AhR) signaling pathway - cell viability counter screen (AID 743086);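 further: HepG2 liver cells carrying the AhR DRE luciferase reporter; series mostly up to about 70 µM; nearly all actives have a fitted effect of over 45% in size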
In short: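 Cytotoxicity counter screen: CellTiter-Fluor signal (30 min, 37 C) in 4000 HepG2 cells/well carrying the DRE-luciferase reporter, following 24 h compound exposure at 37 C.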

[3] = target: Peroxisome proliferator-activated receptor gamma (Homo sapiens) (UniProt P37231); experiment: qHTS assay to identify small molecule agonists of the peroxisome proliferator-activated receptor gamma (PPARg) signaling pathway (AID 743094; active means well fitted activation curve with a large enough effect in the signal ratio in the repeat runs, not every such curve was filed as active; the % refers to the signal ratio)
In short: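 Agonist activity was taken from a beta-lactamase reporter (FRET substrate, 1 h at room temperature) in HEK293H cells carrying a PPARg UAS-bla construct. Compounds in DMSO were incubated 17 h at 37C after a 5 h cell pre-incubation.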

[4] = qHTS assay to identify small molecule antagonists of the peroxisome proliferator-activated receptor gamma (PPARg) signaling pathway - cell viability counter screen (AID 743194); further: nearly all actives have a fitted effect of over 55% in size
In short: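 Viability was measured as CellTiter-Glo luminescence in GeneBLAzer PPARg UAS-bla HEK293H cells. These cells had been exposed 17 h at 37 C to compounds together with rosiglitazone at 50 nM final, with the beta-lactamase readout taken in the same wells.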

[5] = qHTS assay for small molecule agonists of the antioxidant response element (ARE) signaling pathway (AID 743202; active means well fitted activation curve with a large enough effect in the signal ratio in the repeat runs, not every such curve was filed as active; the % refers to the signal ratio)
In short: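 After 16 hours of compound treatment at 37 C, HepG2 cells with a stably integrated ARE-driven beta-lactamase reporter were loaded 2 hours at room temperature with LiveBLAzer B/G FRET substrate and fluorescence intensity measured.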

[6] = qHTS assay for small molecule agonists of the antioxidant response element (ARE) signaling pathway - cell viability counter screen (AID 743203; calls by dose curve; further: nearly all actives have a fitted effect of over 55% in size)
In short: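 Viability counter screen: CellTiter-Glo luminescence, read after 30 min at room temperature, in ARE-bla HepG2 wells. Compound exposure lasted 16 h at 37C/5% CO2, following a 5 h pre-incubation of the cells after plating.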

[7] = qHTS assay for small molecule activators of the heat shock response signaling pathway (AID 743210; active means well fitted activation curve with a large enough effect in the signal ratio in the repeat runs, with a control signal flat, not every such curve was filed as active; the % refers to the signal ratio; further: series mostly up to about 63 µM)
In short: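 Compound exposure lasted 5 h at 37 C in HeLa cells carrying a heat-shock-element-driven beta-lactamase reporter. Read-out: fluorescence intensity after 2.5 h room-temperature loading with LiveBLAzer B/G FRET substrate.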

[8] = qHTS assay to identify small molecule agonists of the peroxisome proliferator-activated receptor delta (PPARd) signaling pathway - cell viability counter screen (AID 743211); further: nearly all actives have a fitted effect of over 55% in size
In short: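 qHTS cell viability: PPARd-bla HEK293H; 17 h cpd, 37C; CellTiter-Glo, luminescence at 30 min RT.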

[9] = target: Bile acid receptor (Homo sapiens) (UniProt Q96RI1); experiment: qHTS assay to identify small molecule antagonists of the farnesoid-X-receptor (FXR) signaling pathway (AID 743217; active means well fitted inhibition curve with a large enough effect in the signal ratio in the repeat runs, not every such curve was filed as active; the % refers to the signal ratio)
In short: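 Antagonist mode: chenodeoxycholic acid at 50 uM final stimulates a UAS-driven beta-lactamase reporter in HEK 293T FXR-bla cells during 16 h, 37C compound exposure. Read-out is FRET substrate fluorescence after 2 h at room temperature.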

[10] = qHTS assay to identify small molecule agonists of the farnesoid-X-receptor (FXR) signaling pathway - cell viability counter screen (AID 743218); further: nearly all actives have a fitted effect of over 45% in size
In short: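 Viability counter screen in the same wells: CellTiter-Glo luminescence, 30 min room-temperature incubation, measured after the beta-lactamase read. Cells were GeneBLAzer FXR-UAS-bla HEK 293T, compound-treated 16 h at 37C.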

[11] = target: Bile acid receptor (Homo sapiens) (UniProt Q96RI1); experiment: qHTS assay to identify small molecule agonists of the farnesoid-X-receptor (FXR) signaling pathway (AID 743220; active means well fitted activation curve with a large enough effect in the signal ratio in the repeat runs, not every such curve was filed as active; the % refers to the signal ratio)
In short: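 FXR-UAS-bla HEK 293T cells carrying a UAS-driven beta-lactamase reporter were plated for 5 h at 37C/5% CO2, then exposed to DMSO-dissolved Tox21 10K compounds for 16 h at 37C. A LiveBLAzer B/G FRET substrate was loaded for 2 h at room temperature before fluorescence reading.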

[12] = qHTS assay to identify small molecule antagonists of the farnesoid-X-receptor (FXR) signaling pathway - cell viability counter screen (AID 743221; active means well fitted cell-killing curve with a large enough effect in the repeat runs, not every such curve was filed as active; further: nearly all actives have a fitted effect of over 50% in size)
In short: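 After a 5 h settling period, FXR-bla HEK 293T cells receive compound and chenodeoxycholic acid (50 uM final) and incubate 16 h at 37 C; CellTiter-Glo luminescence, read after 30 min at room temperature, reports cell viability.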

[13] = target: Vitamin D3 receptor (Homo sapiens) (UniProt P11473); experiment: qHTS assay to identify small molecule agonists of the vitamin D receptor (VDR) signaling pathway (AID 743222; calls by dose curve)
In short: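 Agonist mode, beta-lactamase reporter: fluorescence from LiveBLAzer B/G FRET substrate (2 h, room temperature) read after 16 h compound treatment at 37 C of VDR-bla cells, which were pre-incubated 4 h after seeding.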

[14] = qHTS assay to identify small molecule agonists of the vitamin D receptor (VDR) signaling pathway - cell viability counter screen (AID 743224); further: series mostly up to about 63 µM; nearly all actives have a fitted effect of over 50% in size
In short: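 Counter screen run in the same wells as the VDR-bla reporter assay: CellTiter-Glo luminescence, 30 min at room temperature, after 16 h compound treatment at 37C of cells pre-plated for 4 h.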

[15] = target: Peroxisome proliferator-activated receptor delta (Homo sapiens) (UniProt Q03181); experiment: qHTS assay to identify small molecule agonists of the peroxisome proliferator-activated receptor delta (PPARd) signaling pathway (AID 743212; calls by dose curve;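 further: HEK293H cells with PPARd UAS beta-lactamase reporter GeneBLAzer system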)
In short: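 Beta-lactamase reporter readout: a ratiometric FRET signal from the LiveBLAzer substrate after 2 h at room temperature. Compound exposure at 37 °C in PPARδ-bla HEK293H cells driven by an upstream activator sequence.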

[16] = qHTS assay to identify small molecule antagonists of the peroxisome proliferator-activated receptor delta (PPARd) signaling pathway - cell viability counter screen (AID 743213); further: nearly all actives have a fitted effect of over 50% in size
In short: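 Viability counter-screen, qHTS format: PPARd-bla HEK293H, L165041 300 nM final, 17 h compound exposure at 37 C, CellTiter-Glo luminescence after 30 min RT.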

[17] = target: Peroxisome proliferator-activated receptor delta (Homo sapiens) (UniProt Q03181); experiment: qHTS assay to identify small molecule antagonists of the peroxisome proliferator-activated receptor delta (PPARd) signaling pathway (AID 743215; active means well fitted inhibition curve with a large enough effect in the signal ratio in the repeat runs, not every such curve was filed as active; the % refers to the signal ratio;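 further: cells stimulated with agonist L165041 at 300 nM final during compound exposure; series mostly up to about 62 µM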)
In short: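 Agonist L165041 (300 nM final) added with compound to PPARd-bla HEK293H UAS-bla reporter cells; 17 h incubation at 37 C. Read-out: LiveBLAzer FRET substrate, 2 h at room temperature, fluorescence intensity.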

[18] = target: Vitamin D3 receptor (Homo sapiens) (UniProt P11473); experiment: qHTS assay to identify small molecule antagonists of the vitamin D receptor (VDR) signaling pathway (AID 743223; active means well fitted inhibition curve with a large enough effect in the signal ratio in the repeat runs, not every such curve was filed as active; the % refers to the signal ratio)
In short: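 Reporter line VDR-bla; stimulus 1alpha,25-(OH)2 vitamin D3, 3 nM final; compound co-addition, 16 h 37C/5% CO2; LiveBLAzer B/G substrate 2 h RT; fluorescence intensity.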

[19] = qHTS assay for small molecule activators of the heat shock response signaling pathway - cell viability counter screen (AID 743209); further: nearly all actives have a fitted effect of over 50% in size
In short: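 Cytotoxicity counter screen run in the same wells as the heat-shock bla reporter assay: HeLa HSE-bla cells, 5 h compound exposure at 37 C, viability read by CellTiter-Glo luminescence.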
On the % scale 0 is the no-effect control and ±100 the full control effect.

Chain of Aryl hydrocarbon receptor (Homo sapiens) (P35869 whole entry, looked up): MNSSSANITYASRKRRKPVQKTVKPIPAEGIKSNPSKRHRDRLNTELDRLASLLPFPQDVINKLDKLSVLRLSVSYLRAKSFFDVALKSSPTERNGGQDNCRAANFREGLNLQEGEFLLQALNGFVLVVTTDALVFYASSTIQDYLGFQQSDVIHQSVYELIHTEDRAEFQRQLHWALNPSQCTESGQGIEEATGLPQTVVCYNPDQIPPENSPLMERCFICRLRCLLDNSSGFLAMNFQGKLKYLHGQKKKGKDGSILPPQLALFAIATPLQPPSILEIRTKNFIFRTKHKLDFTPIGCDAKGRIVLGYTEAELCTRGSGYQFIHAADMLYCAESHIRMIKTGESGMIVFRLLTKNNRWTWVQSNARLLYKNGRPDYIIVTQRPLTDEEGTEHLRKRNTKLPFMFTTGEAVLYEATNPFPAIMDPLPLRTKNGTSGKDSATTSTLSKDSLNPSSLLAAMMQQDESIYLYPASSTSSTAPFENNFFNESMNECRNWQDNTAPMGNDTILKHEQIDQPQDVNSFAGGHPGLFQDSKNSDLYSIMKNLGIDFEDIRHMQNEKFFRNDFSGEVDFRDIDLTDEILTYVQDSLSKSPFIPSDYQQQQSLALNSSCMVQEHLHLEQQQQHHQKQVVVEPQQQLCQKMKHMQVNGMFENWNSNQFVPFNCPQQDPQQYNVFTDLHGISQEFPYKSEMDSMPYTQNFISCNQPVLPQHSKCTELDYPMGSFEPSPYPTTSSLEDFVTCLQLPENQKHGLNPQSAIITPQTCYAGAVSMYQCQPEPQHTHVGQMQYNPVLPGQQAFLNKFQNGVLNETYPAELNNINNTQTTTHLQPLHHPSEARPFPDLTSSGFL
Chain of Vitamin D3 receptor (Homo sapiens) (P11473 whole entry, looked up): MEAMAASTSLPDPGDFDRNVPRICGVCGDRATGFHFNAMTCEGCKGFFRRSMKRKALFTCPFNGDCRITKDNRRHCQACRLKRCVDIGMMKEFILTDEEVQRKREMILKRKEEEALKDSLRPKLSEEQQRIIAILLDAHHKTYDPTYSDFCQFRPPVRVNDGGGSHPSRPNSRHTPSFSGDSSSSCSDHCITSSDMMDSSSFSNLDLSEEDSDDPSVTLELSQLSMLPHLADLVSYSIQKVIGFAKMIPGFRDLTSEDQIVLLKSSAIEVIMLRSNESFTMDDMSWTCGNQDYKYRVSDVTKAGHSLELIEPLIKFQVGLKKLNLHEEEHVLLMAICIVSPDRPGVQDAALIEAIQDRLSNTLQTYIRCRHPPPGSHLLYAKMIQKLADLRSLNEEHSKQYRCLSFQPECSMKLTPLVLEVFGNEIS
Chain of Peroxisome proliferator-activated receptor gamma (Homo sapiens) (P37231 whole entry, looked up): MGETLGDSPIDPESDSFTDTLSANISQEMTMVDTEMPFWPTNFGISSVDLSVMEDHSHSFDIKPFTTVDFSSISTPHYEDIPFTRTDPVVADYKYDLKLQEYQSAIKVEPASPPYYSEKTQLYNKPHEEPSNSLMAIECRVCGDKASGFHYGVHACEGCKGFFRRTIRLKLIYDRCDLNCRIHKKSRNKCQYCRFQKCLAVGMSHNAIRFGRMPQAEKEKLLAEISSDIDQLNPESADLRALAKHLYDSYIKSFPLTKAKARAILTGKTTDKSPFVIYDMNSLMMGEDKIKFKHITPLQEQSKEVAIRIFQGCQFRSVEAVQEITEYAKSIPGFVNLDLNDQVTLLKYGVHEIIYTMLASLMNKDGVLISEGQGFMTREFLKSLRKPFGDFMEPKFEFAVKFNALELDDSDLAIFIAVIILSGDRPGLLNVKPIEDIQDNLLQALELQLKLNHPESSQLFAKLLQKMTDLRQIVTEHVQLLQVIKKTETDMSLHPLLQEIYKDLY
Chain of Bile acid receptor (Homo sapiens) (Q96RI1 whole entry, looked up): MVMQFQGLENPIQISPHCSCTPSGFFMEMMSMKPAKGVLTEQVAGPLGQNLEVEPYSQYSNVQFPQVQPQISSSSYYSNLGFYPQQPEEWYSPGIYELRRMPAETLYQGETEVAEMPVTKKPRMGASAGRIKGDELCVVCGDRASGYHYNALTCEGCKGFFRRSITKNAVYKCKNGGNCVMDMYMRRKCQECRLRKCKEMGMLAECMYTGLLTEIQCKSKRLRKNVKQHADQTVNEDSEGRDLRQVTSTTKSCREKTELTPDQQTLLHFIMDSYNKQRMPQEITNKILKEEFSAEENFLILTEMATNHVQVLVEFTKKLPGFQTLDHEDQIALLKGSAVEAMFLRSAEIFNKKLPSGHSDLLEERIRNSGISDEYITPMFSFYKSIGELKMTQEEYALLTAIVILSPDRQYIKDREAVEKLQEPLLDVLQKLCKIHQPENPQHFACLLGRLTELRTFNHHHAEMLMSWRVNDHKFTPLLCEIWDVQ
Chain of Peroxisome proliferator-activated receptor delta (Homo sapiens) (Q03181 whole entry, looked up): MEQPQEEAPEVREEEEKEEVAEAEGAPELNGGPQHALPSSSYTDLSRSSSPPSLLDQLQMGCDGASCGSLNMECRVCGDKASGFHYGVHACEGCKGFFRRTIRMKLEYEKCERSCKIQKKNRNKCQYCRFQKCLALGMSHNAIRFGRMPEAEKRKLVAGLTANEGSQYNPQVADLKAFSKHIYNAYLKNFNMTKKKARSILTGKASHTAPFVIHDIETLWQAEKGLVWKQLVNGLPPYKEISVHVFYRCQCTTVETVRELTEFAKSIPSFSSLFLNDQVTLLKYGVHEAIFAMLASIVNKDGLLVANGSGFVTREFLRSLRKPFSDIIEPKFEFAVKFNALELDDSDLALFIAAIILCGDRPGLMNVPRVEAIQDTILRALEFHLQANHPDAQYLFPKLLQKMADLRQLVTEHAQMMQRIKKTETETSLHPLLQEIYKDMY

O=C(O)C(O)[C@H](O)[C@@H](O)[C@H](O)[C@H](O)CO (stereo partly drawn)
inactive: Potency [1] | Potency [2] | outcome [3] | Potency [4] | Potency [5] | outcome [6] | outcome [7] | Potency [8] | outcome [9] | outcome [10] | outcome [11] | Potency [12] | outcome [13] | outcome [14]

NC(=O)CCCCC1CCSS1 (stereo not drawn)
inactive: Potency [1] | Potency [2] | outcome [3] | Potency [4] | outcome [6] | outcome [7] | Potency [8] | outcome [15] | Potency [16] | outcome [17] | outcome [9] | outcome [11] | Potency [12] | outcome [13] | outcome [18]

CCC(C)(C)C1CCC(OC)CC1 (stereo not drawn)
inactive: Potency [1] | Potency [2] | outcome [3] | Potency [4] | Potency [5] | outcome [6] | outcome [7] | Potency [8] | outcome [15] | Potency [16] | outcome [17] | outcome [9] | outcome [10] | outcome [11] | Potency [12] | outcome [13] | outcome [18]

CCN(CC)S(=O)(=O)c1ccc(C(=O)O)cc1
inactive: Potency [1] | Potency [2] | outcome [3] | Potency [4] | outcome [6] | outcome [19] | outcome [7] | Potency [8] | outcome [15] | Potency [16] | outcome [17] | outcome [10] | Potency [12] | outcome [13] | outcome [14]

OCCN1C[C@H](O)[C@@H](O)[C@H](O)[C@H]1CO
inactive: Potency [1] | Potency [2] | outcome [3] | Potency [4] | outcome [6] | outcome [19] | outcome [7] | Potency [8] | outcome [15] | Potency [16] | outcome [17] | outcome [9] | outcome [10] | outcome [11] | Potency [12]

CNc1ncnc2nc[nH]c12
inactive: Potency [1] | Potency [2] | outcome [3] | Potency [4] | outcome [6] | outcome [19] | outcome [7] | Potency [8] | outcome [15] | outcome [17] | outcome [10] | outcome [13]

NC(=S)Nc1cccc2ccccc12
inactive: activation [1] 0.499% [at 8.47 µM] | viability change, negative = cytotoxic [2] 1.55% [at 8.47 µM] | activation [3] -10.4% [at 7.08 µM] | activity change, negative = cytotoxicity [4] 9.83% [at 5.95 µM] | activation [5] -5.35% [at 8.36 µM] | viability change, negative = cytotoxic [6] 10% [at 8.36 µM] | activity change, negative = cytotoxicity [19] -5.69% [at 5.95 µM] | activation [15] -6.49% [at 5.95 µM] | viability change, negative = cytotoxic [16] 5.98% [at 6.26 µM] | viability change, negative = cytotoxic [10] 18.3% [at 5.95 µM] | activity change, negative = cytotoxicity [12] 8.25% [at 5.95 µM] | activation [13] 4.28% [at 6.01 µM] | activity change, negative = inhibition [18] -15.5% [at 6.95 µM] | activity change, negative = cytotoxicity [14] 6.68% [at 5.95 µM]

CC(C)c1cccc(O)c1
inactive: Potency [1] | Potency [2] | outcome [3] | Potency [4] | outcome [6] | outcome [7] | Potency [8] | outcome [15] | Potency [16] | outcome [10] | outcome [13] | outcome [18] | outcome [14]

COC[C@H](c1ccc(C(F)(F)F)cc1)N1CCN(C2(C)CCN(C(=O)c3c(C)ncnc3C)CC2)C[C@H]1C
inactive: Potency [1] | Potency [2] | outcome [3] | Potency [4] | outcome [6] | outcome [7] | outcome [15] | Potency [16] | outcome [17] | outcome [10] | outcome [13] | outcome [14]

CN(C)CCn1nnnc1SCC1=C(C(=O)O)N2C(=O)[C@@H](NC(=O)Cc3csc(N)n3)[C@H]2SC1
inactive: Potency [1] | Potency [2] | outcome [3] | Potency [4] | outcome [6] | outcome [7] | Potency [8] | outcome [15] | Potency [16] | outcome [17] | outcome [9] | outcome [10] | outcome [11] | outcome [13] | outcome [18] | outcome [14]

Nc1nc(F)nc2c1ncn2[C@@H]1O[C@H](CO)[C@@H](O)[C@@H]1O
inactive: Potency [1] | Potency [2] | outcome [3] | Potency [4] | outcome [6] | outcome [19] | outcome [7] | Potency [8] | outcome [15] | Potency [16] | outcome [17] | outcome [10] | Potency [12] | outcome [14]

NS(=O)(=O)c1cc2c(cc1Cl)NC(CSCc1ccccc1)=NS2(=O)=O
inactive: Potency [1] | Potency [2] | outcome [3] | Potency [4] | outcome [6] | outcome [19] | outcome [7] | outcome [15] | Potency [16] | outcome [17] | outcome [9] | outcome [10] | Potency [12] | outcome [13] | outcome [18] | outcome [14]

C(=C(c1ccccc1)c1ccccc1)c1ccccc1
inactive: Potency [1] | Potency [2] | outcome [3] | Potency [4] | outcome [6] | outcome [19] | outcome [7] | outcome [15] | Potency [16] | outcome [9] | outcome [10] | outcome [11] | Potency [12] | outcome [13] | outcome [18]
